# In PubChem BioAssay AID504635 (The Scripps Research Institute Molecular Screening Center, 2011):
# Some of the results follow. Unmarked numbers belong to inactive results. Rule as the data show it: active = inhibition above about 18%; inactive = the rest.
# Target: Troponin I, cardiac muscle (Homo sapiens) + Troponin T, cardiac muscle (Homo sapiens) + Troponin C, slow skeletal and cardiac muscles (Homo sapiens) (UniProt P19429+P45379+P63316)
# Assay: calcium desensitizers of cardiac thin filaments – biochemical, fluorescence readout, confirmation (AID 504635)
# Conditions: reconstituted cardiac thin filaments, calcium sensitivity fluorescence; at 7.15 µM; active compounds read high
smiles,measurement,value
COC1=C[C@@H]2[C@@H]3Cc4ccc(OC)c(O)c4[C@]2(CCN3C)CC1=O,inhibition,-1.97%
